Experimental data: the supplement of paper PMC10338343
± gives the standard deviation. Over roughly 8,200 sequences, “pre-steady-state target cleavage rate” has its median near 0.024; the highest 2% begin near 1.3. This excerpt belongs to a sample that is enriched for the highest values.

Test system: MIWI (PIWIL1) piRISC loaded with L1MC piRNA (30 nt)
Experiment: pre-steady-state target cleavage rate (min^-1); MIWI and MILI are mouse PIWI proteins and EfPiwi is from a freshwater sponge; tags in brackets are library labels; higher = faster piRNA-guided slicing of the target
Conditions: guide: L1MC piRNA 5'p-UAACUAAAUACUAUGCAAGCUGUAGGUCCU
Summary of the method: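 A transcribed, DNA-blocked target RNA library […] was incubated at 33 °C for 0–8 or 0–960 min with 1 nM active affinity-purified piRISC carrying one synthetic guide, in HEPES–potassium acetate buffer with or without 500 nM GTSF1 partner protein. Uncleaved targets were then sequenced and normalised to depth and to weakly complementary targets. Data from three trials were pooled, with k3 capped at 0.0001 min^-1, and a burst-and-steady-state fit yielded the pre-steady-state cleavage rate.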

[1] = auxiliary factor: 500 nM mouse GTSF1
[2] = auxiliary factor: none (no GTSF1)
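Also: 1 nM active piRISC with 0.1 nM target library at 33 °C single turnover.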

Sequence	pre-steady-state target cleavage rate [1]	pre-steady-state target cleavage rate [2]
UCCACCUACAGCUUGCAUAGAAUUUACAAA	0.308 ± 0.054	
UCCUGCUACAGCUUGCAUAGUAUUUAGUA	0.422 ± 0.071	0.00464 ± 0.0019
UCGACCUACAGCUAGCAUAGUAUUUAGUUA	1.28 ± 0.053	0.0292 ± 0.0072
UCCUGGAACAGGUAGCAUAGUAUUUAGUUA	0.266 ± 0.026	0.00407 ± 0.0017
UCCUGGAUGUGCUUGCAUAGUAUUUAGGUUA	0.191 ± 0.02	0.0232 ± 0.0058
UCCACCUACAGCUUGCUUAGUAUAUAGUUA	0.357 ± 0.027	0.0111 ± 0.0025
UCCUGGAUGUCCAUGCAUAGUAAUUAGUUA	0.00537 ± 0.0047	
UCCUGCUACAGCUUGCAUAGUUAUUACAAA	0.0101 ± 0.0052	
UCCUGCUACAGCUAGCAUAGAAUUUAGUUA	0.528 ± 0.048	0.0108 ± 0.0032
UCCUGCUUCAGCUAGCAUAGUAUUUAGUUA	1.32 ± 0.056	0.0109 ± 0.0042
AGGACCUACAGCUUGGAUAGUAUUUUGUUA	1.05 ± 0.077	0.0416 ± 0.0083
UCCUCCUACAGCUUGCAUAGUUUUUACAAA	0.185 ± 0.029	
UCGACCUGACAGCUUGCAUAGUAUUUAGUUA	1.25 ± 0.057	0.0632 ± 0.011
UGGACCUACAGCUUGCAUGUAUUUAGUUA	0.353 ± 0.055	0.00423 ± 0.0025
UCGACGCUACAGCUUGCAUAGUAUUUAGUUA	1.27 ± 0.063	0.094 ± 0.022
UCCUGCAACAGCUUGCAUAGUAUUUAGAAA	0.429 ± 0.059	0.00469 ± 0.0034
UCGACCUACAGCUUGCAUGUAUUUAGUUA	0.479 ± 0.05	0.00292 ± 0.0025
UCCUCCAUGAGCUUGCAUAGUAUUUAGUAA	0.471 ± 0.029	0.0262 ± 0.0057
UCGACCUACAGCAUGCUUAGUAUUUAGUUA	0.915 ± 0.057	0.0113 ± 0.0023
UCCUGGAUGUCCUUGCUUAGUAUUUAGUAA	0.00726 ± 0.004	
UCCUGGAACAGCUUGCAUAGUAUUUAAGUUA	0.549 ± 0.034	0.0597 ± 0.014
UGGAGGAACAGCUUGCAUAGUAUUUAGUUA	1.26 ± 0.049	0.0795 ± 0.015
UCCUGGUACAGCUUGCAUUGUAUUUAGAAA	0.0478 ± 0.013	
UCGACCUACAGCUUGCCUAGUAUUUAGUUA	1.14 ± 0.046	0.0457 ± 0.0085
UGCACCUACAGCUUGCAUAGUAUUUAGUAA	1.17 ± 0.11	0.0465 ± 0.0097
AGGACCACAGCUUGCAUAGUAUUUAGUUA	1.29 ± 0.066	0.0967 ± 0.019
UCCACCUAGCAGCUUGCAUAGUAUUUAGUUA	0.833 ± 0.057	0.0454 ± 0.0087

Sequence	pre-steady-state target cleavage rate [1]	pre-steady-state target cleavage rate [2]
UCCUGCUACAGCUAGCAUAGUAUUUUCAAA	0.0744 ± 0.023	
UCCUGGAUCAGCUUGCAUAGAAUUUACAAA	0.0559 ± 0.014	
UCCUGGAUCCAGCUUGCAUAGUAUUUAGUUA	1.31 ± 0.081	0.0546 ± 0.016
UCCUGGUACAGCCUUGCAUAGUAUUUAGUUA	0.594 ± 0.049	0.0422 ± 0.0091
UCGACCCUACAGCUUGCAUAGUAUUUAGUUA	1.33 ± 0.061	0.0734 ± 0.012
UCGACCUACGCUUGCAUAGUAUUUAGUUA	1.45 ± 0.052	0.0463 ± 0.0093
UCCUGGAUGUCGAACCAUACUAAUUAGUUA		< 0.0001
UCCACCUACAGCUUAGCAUAGUAUUUAGUUA	1.02 ± 0.03	0.0144 ± 0.0034
UCGACCUACAGCUUGCGUAGUAUUUAGUUA	1.86 ± 0.066	0.0695 ± 0.018
UCCUGGAACAGCUUGCAAAGUAUUUUCAAA	0.0876 ± 0.018	0.00328 ± 0.002
UCCUGGUACAGCUUGCAUAGUAAUUAGAUA	0.209 ± 0.042	0.00778 ± 0.0021
UCGCCUACAGCUUGCAUAGUAUUUAGUUA	1.5 ± 0.066	0.0743 ± 0.014
UGGACCUACAGCUUGCAUAGUAUAAACAAA	0.14 ± 0.028	
UCGACCUACAGCUUGCAUAGUAUUCUAGUUA	0.882 ± 0.094	0.0316 ± 0.0072
UCCUGGAACAGCUUGCAUACAAUUUAGUUA	0.0117 ± 0.0047	
AGGUCCUACAGCUUGCAUAGUAUUUACAAA	0.428 ± 0.076	0.00841 ± 0.003
UCCAGCUACAGCUUGCUUAGUAUUUAGUUA	0.78 ± 0.039	0.0235 ± 0.004
UGCUCCUACAGCUUGCAUAGUAUUUAGUUA	1.33 ± 0.047	0.0726 ± 0.012
UCGACCUACAGGUUGCAUAGUAUUUACAAA	0.183 ± 0.026	
UCCUGGAUCAGGUUGCAAAGUAUUUAGUUA	0.391 ± 0.036	0.0061 ± 0.0023
UCCACCUACAGCUUGCAUAGUAUUUAGUA	0.445 ± 0.043	0.00981 ± 0.0037
UCCACCUACAGCUUGCAUAAUAUUUAGUUA	0.552 ± 0.049	0.0203 ± 0.0032
UCGACCUACACGUUGCAUAGUAUUUUCAAA	0.224 ± 0.036	
AGGAGCAACAGCUUGCAUAGUAUUUAGUUA	1.67 ± 0.069	0.0907 ± 0.016
UCGACCUACACCUUGCAUAGUAUUUACUUA	0.254 ± 0.034	0.0244 ± 0.0036
UCGACCUACAGCUUGCAUAUAUUUAGUUA	0.489 ± 0.044	
UCCUGGAUGUCCUUGAAUAGUAUUUAGUUA	0.0223 ± 0.0065	0.00268 ± 0.0026

Sequence	pre-steady-state target cleavage rate [1]	pre-steady-state target cleavage rate [2]
UCCACCUACAGCUUGCAUAGUAUUUGGUUA	0.555 ± 0.038	0.0358 ± 0.0079
UCCACCUACAGCUUGAAUAGUAUUUAGUUA	1.01 ± 0.035	0.0277 ± 0.0053
UGGACCAACAGCUUGCAAAGUAUUUAGUUA	1.38 ± 0.062	0.0368 ± 0.0072
UCCACCUACUGCUUGCAUAGUAUUUAGAUA	0.253 ± 0.043	0.0104 ± 0.0021
UCCUGGAUCAGCCUGCAUAGUAUUUAGUUA	1.02 ± 0.045	0.0431 ± 0.008
UCGACCUUCAGCUUGGAUAGUAUUUAGUUA	1.49 ± 0.05	0.0525 ± 0.0074
UCCUGGAACAGCUUGCAUAGUAUUCUAGUUA	0.285 ± 0.041	0.0119 ± 0.0031
UCCUCCCUACAGCUUGCAUAGUAUUUAGUUA	1.09 ± 0.038	0.075 ± 0.016
UGGACCUACAGCUUGCAUAGUUAAUAGUAA	0.0448 ± 0.01	
AGGACGAUCAGCUUGCAUAGUAUUUAGUAA	1.02 ± 0.12	0.0692 ± 0.015
UCCUCCUACAGCUUCGAUAGUAUUUAGAAA	0.0755 ± 0.019	
UCCACGAUCAGCUUGCAUAGUAUUUAGUUA	1.55 ± 0.058	0.0711 ± 0.013
UGCGACCUACAGCUUGCAUAGUAUUUAGUUA	1.41 ± 0.057	0.0975 ± 0.02
UCCACCUACAUCUUGCAUAGUAUUUAGUUA	0.85 ± 0.036	0.0567 ± 0.0096
AGGACCUACAGCUUGGAUAGUAUUUAGUUA	1.67 ± 0.052	0.0813 ± 0.013
UCGACCUACAGCUUGACAUAGUAUUUAGUUA	0.952 ± 0.072	0.00438 ± 0.0026
UGGACCUACACGUUGCAUAGUAUUUAGUAA	0.575 ± 0.039	0.00987 ± 0.0024
UCCACCCUACAGCUUGCAUAGUAUUUAGUUA	0.831 ± 0.055	0.0575 ± 0.012
UCCUGGUUCAGCUAGCAUAGUAUUUAGUUA	0.872 ± 0.045	0.0169 ± 0.004
UCCUGGUACAGCUUGCCAUAGUAUUUAGUUA	0.0951 ± 0.024	
UCCUGCUACAGCUUGCAUAGUAUUUUAGUUA	0.817 ± 0.067	0.0107 ± 0.0028
UCCUCGAACAGCUUGCAUAGUAUUUAGAAA	0.474 ± 0.043	0.00694 ± 0.0025
UGGUCCUACAGCAUGCAUAGUAUUUAGUUA	1.19 ± 0.061	0.0657 ± 0.014
AGGACCUACAGCUUGCAUAGUAUUUAGUGA	1.01 ± 0.085	0.0934 ± 0.018
UGGACCUACAGCUUGCAUAGUAUAUAGUAA	0.356 ± 0.038	0.012 ± 0.0037
